Measurements as given in PubChem BioAssay.
Where “and” joins values, the source holds several entries; their conditions need not be identical. Identical values can stand only once. Records with an inconclusive call do not appear. Calls of active or inactive are those of the source.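 The calls were made as follows, unless noted: active = compounds whose cell count with miR-34 switched on is under 0.7 times the count with it off; inactive = the rest.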

Assays:
[1] = sensitizers of A549 cells to miR-34 induction, primary screen, imaging, A549 dox-inducible miR-34, nuclei and caspase counts (AID 1347080); conditions: A549 miR-34 inducible, Hoechst nuclei count, 48 h
[2] = biological target: NAD(+) hydrolase SARM1 (Homo sapiens) (UniProt Q6SZW1); assay: SARM1 TIR NADase inhibitors, cell lysate, NAD-Glo luminescence (AID 1508614;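 active = compound whose remaining NAD level is above about 45 nM, limit read from the data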;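 also: higher remaining NAD means stronger inhibition of SARM1 NADase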); conditions: SAM-TIR HEK293T lysate NADase, at 1 µM, stronger effect = higher value
NAD(+) hydrolase SARM1 (Homo sapiens), sequence (Q6SZW1 whole entry, looked up): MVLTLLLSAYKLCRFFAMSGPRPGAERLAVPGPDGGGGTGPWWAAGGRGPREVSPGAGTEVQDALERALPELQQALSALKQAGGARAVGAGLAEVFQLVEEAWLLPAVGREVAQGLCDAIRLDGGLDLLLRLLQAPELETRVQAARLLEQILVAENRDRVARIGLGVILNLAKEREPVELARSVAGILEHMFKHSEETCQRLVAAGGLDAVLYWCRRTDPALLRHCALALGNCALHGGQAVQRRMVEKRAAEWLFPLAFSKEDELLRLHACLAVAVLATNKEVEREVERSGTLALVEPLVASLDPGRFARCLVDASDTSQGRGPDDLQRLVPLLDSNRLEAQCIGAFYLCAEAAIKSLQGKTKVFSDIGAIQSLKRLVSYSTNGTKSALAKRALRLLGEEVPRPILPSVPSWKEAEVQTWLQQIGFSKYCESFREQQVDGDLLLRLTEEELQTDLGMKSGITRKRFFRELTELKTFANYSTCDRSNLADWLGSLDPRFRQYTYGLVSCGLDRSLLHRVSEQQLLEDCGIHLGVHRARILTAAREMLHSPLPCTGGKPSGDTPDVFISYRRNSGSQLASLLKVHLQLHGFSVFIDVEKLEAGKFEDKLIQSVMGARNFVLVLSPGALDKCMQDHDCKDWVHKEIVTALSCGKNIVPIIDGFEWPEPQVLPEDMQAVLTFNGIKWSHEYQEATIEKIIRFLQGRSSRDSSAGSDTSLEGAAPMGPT

[3] = mitochondrial permeability transition inhibitors (AID 1580; call rule not given here); conditions: isolated mitochondria, permeability transition inhibition
[4] = polyglutamine-triggered caspase-3 activation inhibitors, cell-based (AID 1583); conditions: polyglutamine-induced caspase-3 activation, cell assay; stronger effect = higher value;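 tested at 10 µM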
[5] = suppressors of polyQ aggregation in yeast, 75Q-TubU reporter (AID 1593); conditions: Yeast 75Q polyglutamine aggregation reporter
[6] = inhibitors of mitochondrial cytochrome c release, biochemical, purified mitochondria (AID 1603); conditions: stronger effect = lower value;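 also: mouse liver mitochondria challenged with calcium chloride; signal normalized to the plate average as 100%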
[7] = inhibitors of polyQ protein aggregation (AID 1604); conditions: polyglutamine-induced protein aggregation inhibition assay; stronger effect = higher value; tested at 2.5 µM
[8] = protection against mutant huntingtin cytotoxicity, PC12 cells, LDH release (AID 1610); conditions: PC12 mutant huntingtin toxicity, final LDH at 4 uM, stronger effect = lower value
[9] = enhancers of glutamate uptake in motor neurons, MN-1 cell line (AID 1612); conditions: MN-1 motor neuron cells, stronger effect = higher value;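 also: tested at 1 µM final; 0% = mean of DMSO vehicle wells on each plate; positive means more glutamate uptake than control and negative means less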
[10] = suppressors of polyglutamine aggregation in yeast, 75Q-TubH (AID 1616); conditions: S. cerevisiae 75Q-TubH polyglutamine aggregation suppression; stronger effect = higher value
[11] = liver-stage malaria parasite growth inhibition, primary screen, cell-based, HepG2, luciferase luminescence, HepG2 viability (AID 624349; in the data active = parasite load remaining mostly below about 12%, no sharp cut-off; inactive = mostly above about 10%;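 also: 100% = mean of DMSO negative control wells on the same plate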); conditions: P. berghei liver stage in HepG2, luciferase luminescence, concentration not given here; parasite load remaining: stronger effect = lower value; viability: measured here: HepG2 viability without parasites
[12] = survival rescue of mitochondrial mutant cells in low glucose, primary screen, MELAS cybrids, Rieske KO mouse fibroblasts, CellTiter-Glo (AID 1508586;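 active = mean z-score across replicates of 1.96 or higher in either the MELAS or the Rieske mutant cell line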;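 also: z relative to plate mean and SD of compound and empty wells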)
[13] = viability rescue of complex I mutant cybrids, primary screen, cell-based, galactose medium, ATP luminescence (AID 1645843;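 active = z-score of at least 1.8 in each of two replicates, scored against plate mean and spread of sample wells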;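 also: positive z means more ATP and so rescue of galactose-driven cybrid death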); conditions: complex I mutant cybrid cells, 72 h, stronger effect = higher value
[14] = hESC survival regulators, cell-based (AID 493140; call rule not given here;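 also: cells exposed to compounds for four days before counting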); conditions: human embryonic stem cell survival screen; stronger effect = higher value
[15] = biological target: ATP-dependent translocase ABCB1 (Homo sapiens) (UniProt P08183); assay: MDR1 (ABCB1) efflux transporter inhibition, cell-based (AID 377; in the data active = fluorescence slope change above about 50%); conditions: MDR1-expressing cells, fluorescent substrate accumulation slope; stronger effect = higher value; concentration not given here
ATP-dependent translocase ABCB1 (Homo sapiens), sequence (P08183 whole entry, looked up): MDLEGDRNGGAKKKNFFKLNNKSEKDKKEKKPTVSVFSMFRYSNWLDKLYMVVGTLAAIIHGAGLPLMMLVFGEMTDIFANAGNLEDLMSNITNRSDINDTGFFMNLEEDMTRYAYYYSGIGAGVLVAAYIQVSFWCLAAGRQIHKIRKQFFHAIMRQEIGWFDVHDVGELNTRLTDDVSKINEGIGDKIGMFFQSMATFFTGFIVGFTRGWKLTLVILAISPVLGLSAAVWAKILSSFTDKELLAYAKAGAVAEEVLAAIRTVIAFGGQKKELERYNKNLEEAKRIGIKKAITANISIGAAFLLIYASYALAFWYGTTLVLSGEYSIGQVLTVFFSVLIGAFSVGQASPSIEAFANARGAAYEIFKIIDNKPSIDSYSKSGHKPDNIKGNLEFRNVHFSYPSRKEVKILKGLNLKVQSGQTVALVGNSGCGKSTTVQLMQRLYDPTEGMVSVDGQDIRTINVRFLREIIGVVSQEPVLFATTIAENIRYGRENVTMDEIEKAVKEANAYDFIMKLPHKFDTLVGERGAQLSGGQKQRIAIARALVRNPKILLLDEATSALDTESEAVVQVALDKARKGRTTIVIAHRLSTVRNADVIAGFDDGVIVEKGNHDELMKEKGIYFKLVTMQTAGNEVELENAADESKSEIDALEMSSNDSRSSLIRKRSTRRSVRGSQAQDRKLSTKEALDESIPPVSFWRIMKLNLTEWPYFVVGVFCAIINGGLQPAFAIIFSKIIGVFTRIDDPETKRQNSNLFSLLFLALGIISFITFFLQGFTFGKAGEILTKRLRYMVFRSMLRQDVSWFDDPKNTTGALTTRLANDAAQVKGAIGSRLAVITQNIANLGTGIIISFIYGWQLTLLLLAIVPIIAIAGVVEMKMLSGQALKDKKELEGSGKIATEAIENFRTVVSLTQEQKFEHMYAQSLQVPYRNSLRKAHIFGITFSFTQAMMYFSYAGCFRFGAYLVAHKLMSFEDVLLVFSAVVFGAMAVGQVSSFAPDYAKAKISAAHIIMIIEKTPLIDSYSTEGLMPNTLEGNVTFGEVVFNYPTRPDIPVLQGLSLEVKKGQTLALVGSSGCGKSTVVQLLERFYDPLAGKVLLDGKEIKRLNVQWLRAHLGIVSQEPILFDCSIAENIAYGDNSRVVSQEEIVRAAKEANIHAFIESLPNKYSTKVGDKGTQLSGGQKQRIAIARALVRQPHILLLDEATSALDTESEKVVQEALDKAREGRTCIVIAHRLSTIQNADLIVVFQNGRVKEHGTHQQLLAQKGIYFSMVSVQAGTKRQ

[16] = measured here: relative caspase fold change +Dox/-Dox
[17] = measured here: total cells with miR-34 induction, stronger effect = lower value
[18] = measured here: total cells without miR-34 induction
[19] = MELAS cybrid survival, CellTiter-Glo 48 h, stronger effect = higher value
[20] = Rieske KO mouse fibroblast survival, CellTiter-Glo 72 h
[21] = stronger effect = lower value, cell number ratio, induced over uninduced

## C#CC(C)(O)CC (configuration not stated)
[1]; stronger effect = lower value
  fold change: 0.85 (inactive)
[1]; [16]
  fold change: 1.03
[1]; [17]
  cell count: 8040
[1]; [18]
  cell count: 9450
[2]
  remaining NAD: 10 nM (inactive)

## CNc1ccc2oc(C[C@@H]3OC4(CC[C@@H]3C)O[C@H](C(C)C(=O)c3ccc[nH]3)[C@H](C)C[C@H]4C)nc2c1C(=O)O (some centres not stated)
[3]
  EC50: 1000 nM (active)
[4]
  inhibition: 86.4%
[5]
  score: -0.79
[6]
  cytochrome c release ratio: 0.48
[7]
  inhibition of aggregation: 51.9%
[8]
  normalised LDH release: 1.68
[9]
  glutamate uptake change: -78%
[10]
  aggregation suppression score: -0.166
[1]; stronger effect = lower value
  fold change: 1.33 (inactive)
[1]; [16]
  fold change: 0.886
[1]; [17]
  cell count: 885
[1]; [18]
  cell count: 666

## Oc1ccc2c3c1O[C@H]1c4oc5ccccc5c4C[C@@]4(O)[C@@H](C2)N(CC2CC2)CC[C@]314
[11]
  parasite load remaining: 33.1% (inactive)
  viability: 94%
[1]; stronger effect = lower value
  fold change: 0.915 (inactive)
[1]; [16]
  fold change: 0.462
[1]; [17]
  cell count: 9980
[1]; [18]
  cell count: 10900
[12]; [19]
  z-score: -0.602 (inactive)
[12]; [20]
  z-score: 0.281
[13]
  z-score: -0.095 (inactive)

## C=CCN1CC[C@]23c4c5ccc(O)c4O[C@H]2/C(=N/N=C2\CC[C@@]4(O)[C@H]6Cc7ccc(O)c8c7[C@@]4(CCN6CC=C)[C@H]2O8)CC[C@@]3(O)[C@H]1C5
[11]
  parasite load remaining: 8.58% (inactive)
  viability: 59%
[1]; stronger effect = lower value
  fold change: 0.791 (inactive)
[1]; [16]
  fold change: 1.27
[1]; [17]
  cell count: 7760
[1]; [18]
  cell count: 9820
[12]; [19]
  z-score: -0.547 (inactive)
[12]; [20]
  z-score: -0.931
[13]
  z-score: -1.6 (inactive)

## CC(C)[C@]12OC1C1O[C@]13[C@]1(OC1CC1C4=C(CC[C@@]13C)C(=O)OC4)C2O (some centres not stated)
[1]; [21]
  fold change: 0.971 (inactive)
[1]; [16]
  fold change: 1.93
[1]; [17]
  cell count: 2260
[1]; [18]
  cell count: 2320
[13]
  z-score: -1.85 (inactive)

## CN[C@@H]1[C@@H](O)[C@@H](O[C@@H]2[C@@H](O)[C@H](O[C@H]3O[C@H]([C@@H](C)NC)CC[C@H]3N)[C@@H](N)C[C@H]2N)OC[C@]1(C)O (tested in a mixture with another compound)
[14]
  survival: 18.8 (inactive)
[11]
  parasite load remaining: 54.7% (inactive) and 51.8% (inactive)
  viability: 60.6% and 91.5%
[1]; stronger effect = lower value
  fold change: 1.02 (inactive)
[1]; [16]
  fold change: 0.941
[1]; [17]
  cell count: 8090
[1]; [18]
  cell count: 7960
[12]; [19]
  z-score: -0.902 (inactive)
[12]; [20]
  z-score: -0.563

## C[C@]12CC[C@H](O)C[C@H]1CC[C@@H]1[C@@H]2CC[C@]2(C)[C@@H](C3=CC(=O)OC3)CC[C@]12O
[15]
  fluorescence slope change: 80.1% (active)
[14]
  survival: 11.7 (inactive)
[11]
  parasite load remaining: -9.15% (inactive) and 10.4% (inactive)
  viability: 40.6% and 30.9%
[1]; stronger effect = lower value
  fold change: 0.981 (inactive)
[1]; [16]
  fold change: 1.54
[1]; [17]
  cell count: 557
[1]; [18]
  cell count: 568
[12]; [19]
  z-score: -0.147 (inactive)
[12]; [20]
  z-score: 0.0544

## CCOC(=O)c1cncn1[C@@H](C)c1ccccc1
[11]
  parasite load remaining: 94.8% (inactive)
  viability: 128%
[1]; stronger effect = lower value
  fold change: 0.937 (inactive)
[1]; [16]
  fold change: 0.906
[1]; [17]
  cell count: 8390
[1]; [18]
  cell count: 8960
[12]; [19]
  z-score: -0.428 (inactive)
[12]; [20]
  z-score: -0.415

## COc1cc2c(cc1OC)[C@@]13CCN4CC5=CCOC6CC(=O)N2C1C6C5CC43 (some centres not stated)
[1]; [21]
  fold change: 0.989 (inactive)
[1]; [16]
  fold change: 1.53
[1]; [17]
  cell count: 8280
[1]; [18]
  cell count: 8360
[13]
  z-score: -0.335 (inactive)
